Source: PubChem BioAssay (EPA / NIEHS)
Activity calls are given as the source filed them. How the source made its calls: active means hit-call score of the fitted dose curve at least 0.9, where 1 is the maximum; inactive means score below 0.9.

Read-out: Cytochrome P450 (CYP2B6), CYP2B6 (gene 1555)
Assay: LTEA_HepaRG_CYP2B6: Life Technologies and Expression Analysis (LTEA) Assay for Cytochrome P450 (CYP2B6) using HepaRG (AID 2283481)
Settings: mRNA level, 48 h; actives raise or lower the signal
Description: LTEA_HepaRG is a cell based, multiplexed-readout assay that uses HepaRG, a human liver cell line, with measurements taken at 48 hours after chemical dosing on a 96-well plate.LTEA_HepaRG_CYP2B6 is one of 102 assay component(s) measured in the LTEA HepaRG cell culture assay. It is a marker of NR mediated metabolism.Data from the assay component LTEA_HepaRG_CYP2B6 was analyzed into 1 endpoint. This assay endpoint, LTEA_HepaRG_CYP2B6, was analyzed with bidirectional fitting relative to DMSO as the negative control and baseline of activity. Using a type of inducible reporter, measures of mRNA induction for gain or loss-of-signal activity can be used to understand regulation of transcription factor activity. To generalize the intended target to other relatable targets, this assay endpoint is annotated to the cyp intended target family, where the subfamily is xenobiotic metabolism.
A total of 1060 chemcials from the ToxCast library were tested in eight-point concentration-response experiments. Cell culture and cytotoxicity assays were conducted at Thermo Fisher Scientific's Custom Services facility (Madison, WI). A single lot of human HepaRG cells (Thermo Fisher Scientific, Frederick, MD) was used for the cell culture experiments. 96-well format collagen type I coated plates of human HepaRG cells were prepared using established methods. Briefly, cryopreserved HepaRG cells were thawed, plated at a density of approximately 100,000 cells/well in HepaRG Thaw, Plate, and General Purpose media (HPRG770, Thermo Fisher Scientific), and incubated for 48 hours. 0.5% DMSO was selected as vehicle control to balance the requisite need of DMSO in HepaRG cultures to maintain differentiation (for example, baseline metabolism, proportions of hepatocytes vs. cholangiocytes), while enabling further hepatic receptor pathway activation (for example, PXR and CAR) in response to chemical exposure. 48 hours after plating, the culture medium was replaced with HepaRG Serum-Free Incudtion Media. Cells were exposed to each test chemical in duplicate and maintained in CO2 incubators for another 48 hours. Chemical plates were thawed to room temperature and 200x concentrations of treatment groups were prepared. 8-point conentration-reponse curves were made with the highest exposure at 100 uM, followed by half-log dilutions, all in 0.5% DMSO. Each test plate contained variouse controls, induction positive controls (1mM phenobarbital), cytotoxicity positive controls ([…] aflatoxin B1), vehicle controls (0.5% DMSO), and total lysis controls (0.5% DMSO). Cell morphology images were taken using an Essen IncuCyte FLR automated microscope, with six 96-well plates imaged in about 24 minutes. Images were captured and exported and JPEG files. Spent culture media was transfered to black-well plates for the LDH assay, and remaining media was sorted at -80 C for later use. Cells were treated with RLT buffer and frozen until shipped for gene expression analysis. Total RNA was isolated from the cell suspension in 75 uL of Buffer RLT (Qiagen, Germantown, MD 20874) by Quintiles/Expression Analysis (Durham, NC) using a custom isolation procedure. Total RNA from each plate well was transferred to a preamplification plate. Fluidigm's 96.96 Dynamic ArrayTM (Fluidigm, Amsterdam, the Netherlands) technology was used for gene expression analyses by quantitative reverse transcription polymerase chain reaction (qRT-PCR, performed by Quintiles/Expression Analysis, Durham, NC)89. Standard TaqManTM Assays (Applied Biosystems/ThermoFisher Scientific, Foster City, CA) were used to assess the expression of 93 genes selected based on their selectivity and sensitivity to important hepatic receptors known to be modulated by environmental chemicals; importance in human hepatocyte functionality; and hepatotoxicity. […]

SMILES | AC50 | outcome
CCc1cc(C2=C(C(=O)O)N(c3ccccc3C(F)(F)F)S(=O)(=O)c3ccccc32)cc2c1OCO2 | 90.5 µM (active) | 
CCOCCOCCO |  | inactive
CC(C)OC(=O)C(C)(C)Oc1ccc(C(=O)c2ccc(Cl)cc2)cc1 | 63.3 µM (active) | 
CC1(C)C(=O)NC(=O)N1CO |  | inactive
O=C(O)CN(CC(=O)O)CC(=O)O |  | inactive
CC(=O)CC(c1ccccc1)c1c(O)c2ccccc2oc1=O (stereo not given) | 29.7 µM (active) | 
CC1=C(C)S(=O)(=O)CCS1(=O)=O | 89 µM (active) | 
CN(C)C(=O)NC1(c2ccccc2)CCN(CC[C@@]2(c3ccc(F)c(F)c3)CN(C(=O)c3ccccc3)CCO2)CC1 |  | inactive
COC(=O)[C@H]1[C@H]2C[C@@H]3c4[nH]c5cc(OC)ccc5c4CCN3C[C@H]2C[C@@H](OC(=O)c2cc(OC)c(OC)c(OC)c2)[C@@H]1OC | 61.7 µM (active) | 
CCc1nc(N)nc(N)c1-c1ccc(Cl)cc1 | 82.3 µM (active) | 
Cc1c(C)c2c(c(C)c1O)CCC(C)(COc1ccc(CC3SC(=O)NC3=O)cc1)O2 (stereo not given) | 26.4 µM (active) | 
CC(C)c1cccc(C(C)C)c1NC(=O)NS(=O)(=O)c1cc(C(C)(C)O)co1 | 5.18 µM (active) | 
NCCOCCOCCN |  | inactive
COc1ccc(C(=O)Nc2nc3ccccc3c(NCc3ccccc3)c2C#N)cc1 |  | inactive
O=C1O[C@H]([C@H](O)CO)C(O)=C1O |  | inactive
c1ccc2occc2c1 | 5.44 µM (active) | 
CC(C)c1cccc(C(C)C)c1 |  | inactive
CC(C)NCC(O)c1ccc(O)c(O)c1 (stereo not given) | 0.132 µM (active) | 
COC(=O)CCCC(=O)OC |  | inactive
C/C=C/c1ccc(OC)cc1 |  | inactive

SMILES | AC50 | outcome
CCCCCCCCCCCCCCCCO | 13.1 µM (active) | 
C=CCc1ccc(OC)c(OC)c1 | 2.13 µM (active) | 
CC(=O)OCC(COC(C)=O)OC(C)=O |  | inactive
NC1CCCCC1 |  | inactive
C=CCCCCCCCCCCCC |  | inactive
CC(=O)O[C@]1(C(C)=O)CC[C@H]2[C@@H]3C=C(Cl)C4=CC(=O)[C@@H]5C[C@@H]5[C@]4(C)[C@H]3CC[C@@]21C | 50 µM (active) | 
C#CC(O)C(CC)CCCC (stereo not given) | 24.4 µM (active) | 
CCCCCCCCCC[N+](C)(C)[O-] | 34 µM (active) | 
CN(C)C(=O)NC1(c2ccccc2)CCN(CCC[C@]2(c3ccc(Cl)c(Cl)c3)CCCN(C(=O)c3ccccc3)C2)CC1 | 20 µM (active) | 
O=C(O)CC(O)(CC(=O)O)C(=O)O |  | inactive
O=C1NC(=O)C(c2ccccc2)(c2ccccc2)N1 | 1.18 µM (active) | 
CN(C)CCCN1c2ccccc2Sc2ccc(Cl)cc21 | 2.21 µM (active) | 
C/C=C/C=C/C(=O)O |  | inactive
OCC(CO)n1cnc(-c2ccc(F)cc2)c1-c1ccnc(Oc2ccccc2)n1 | 22.6 µM (active) | 
CCCCC(CC)COP(=O)(OCC(CC)CCCC)OCC(CC)CCCC (stereo not given) | 8.38 µM (active) | 
Cc1cc(Cc2ccc(N)c(C)c2)ccc1N | 0.823 µM (active) | 
CC(=O)OC1CC(C)OC(C)O1 (stereo not given) |  | inactive
O=NO |  | inactive
CCN(CC)CCOc1ccc(C(=C(Cl)c2ccccc2)c2ccccc2)cc1 | 3.32 µM (active) | 
O=C(Oc1ccccc1)c1cccc(C(=O)Oc2ccccc2)c1 | 15.9 µM (active) | 
